Assay outcomes (PubChem)
Sampled rows, rich in hits. Any-hit rate of the full collection: about 8.3%.
Giardia FBPA inh: Giardia lamblia aldolase inhibition. Potency, µM (titrated, usually from 59.6 µM), for inactives: top-dose activity, negative = inhibition, usual class: inhibitors. purified Giardia FBPA. A8B2U2. hit rate 0.71% among 290,000; further: potency means the concentration at half of the fitted maximal effect; nearly all actives have a fitted effect of over 55% in size
Target sequence (A8B2U2 whole entry, looked up): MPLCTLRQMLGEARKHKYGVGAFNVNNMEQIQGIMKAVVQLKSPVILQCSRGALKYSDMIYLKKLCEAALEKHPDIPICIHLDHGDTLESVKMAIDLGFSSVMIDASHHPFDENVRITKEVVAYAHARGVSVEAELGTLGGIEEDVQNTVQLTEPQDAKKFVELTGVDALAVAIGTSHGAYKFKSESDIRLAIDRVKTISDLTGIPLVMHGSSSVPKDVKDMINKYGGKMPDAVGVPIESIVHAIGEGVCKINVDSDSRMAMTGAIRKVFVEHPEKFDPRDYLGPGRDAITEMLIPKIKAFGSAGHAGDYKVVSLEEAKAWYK
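40 nM FBPA preincubated 10 min at RT with compound (up to 57.5 uM final), then substrate plus GAPDH/TPI/NAD/arsenate coupling and diaphorase/resazurin added. Fluorescence read after 20 min at RT, 525/598 nm.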
HCV inh: blocks hepatitis C virus | Huh7.5.1 HCVcc-Cre infection, luciferase reporter, 44 h | Potency, µM (highest dose often 41.8 µM), for inactives: at the highest dose activity change, negative = inhibition, usual class: inhibitors | hit rate 3.4% among 340,000; further: potency means the concentration at half of the fitted maximal effect
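Antiviral activity was scored by luciferase reporter output from cells infected with HCVcc-Cre (~0.5 moi) in presence of compound, 44 h infection period, cells seeded 1,000/well 4 h prior.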
Lassa entry inh: inhibitors of Lassa virus binding or cell entry | Lassa virus pseudotype entry inhibition, cell reporter | Potency, µM (doses to about 37.9 µM), without a hit: at the top dose activity change, negative = inhibition, usual class: inhibitors | hit rate 1.2% among 300,000 | AID 540256; calls by dose curve; tested in HEK293 cells; further: potency means the concentration at half of the fitted maximal effect; nearly all actives have a fitted effect of over 50% in size
FMDV inh: foot and mouth disease virus antiviral activity; AID 1159524; hit rate 1.2% among 410,000; FMDV antiviral cell-based qHTS; Potency, µM (doses to about 57.9 µM), without a hit: at the highest dose activity change, negative = inhibition, hits mostly inhibitors; calls by dose curve; tested in HEK293T cells; further: read-out not given here; potency means the concentration at half of the fitted maximal effect; nearly all actives have a fitted effect of over 45% in size
Marburg entry inh: inhibitors of Marburg virus binding or cell entry; Marburg virus pseudotyped entry inhibition, cell reporter; Potency, µM (highest dose often 37.8 µM), for the others: at the highest dose activity change, negative = inhibition, hits mostly inhibitors; hit rate 1.8% among 300,000; calls by dose curve; tested in HEK293 cells; further: potency means the concentration at half of the fitted maximal effect
HCMV inh: blocks human cytomegalovirus replication; AID 1259415; hit rate 4.5% among 410,000; HFF cells, HCMV-luciferase reporter, 72 h; stronger effect = lower value; activity change, negative = inhibition, % at 57.5 µM; in the data active means activity change below about -60%; inconclusive means no clear call, values can overlap the other calls; inactive means above about -39%
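Screen run at 2 compound doses on HFFs infected with reporter HCMV, MOI 1 PFU/cell. Luciferase activity from cell lysates at 72 h post infection gave inhibition relative to buffer-only and Salinomycin wells.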
* = called active by the depositor; ? = inconclusive; . = not tested or not shown; [ ] = another dose, or the depositor's remark. Unless noted, the call rests on the fitted dose curve; in most records, active means well fitted curve in the direction sought with a large enough effect; inconclusive means small, poorly fitted or top-dose-only effect, or another doubt; inactive means no such curve, though single readings can be large; an effect the other way counts as inactive or inconclusive. On the % scale 0 is the no-effect control and ±100 the full control effect.

SMILES	Giardia FBPA inh	HCV inh	Lassa entry inh	FMDV inh	Marburg entry inh	HCMV inh
CSc1nnnn1-c1ccc(Cl)cc1	6.7%	21.1%	-17.0%	-2.0%	4.8%[46.1 µM]	-13.7
O=C(CCCc1ccccc1)NCCc1ccccc1	14.5%	-2.8%	.	72.2%	.	34.0
COC1C=CC23c4cc5c(cc4CN(CC2O)C3C1)OCO5 (centres undefined)	-21.1%	.	.	?	.	.
COC(=O)CCC(=O)OC1(C)C(=O)C2=CN(CC(C)C)C(c3ccc(OC)cc3)=CC2=C(Br)C1=O (centres undefined)	0.998µM*	.	.	.	.	.
COc1cc2c(cc1OC)C(c1ccc(-c3ccc(Cl)c(Cl)c3)o1)=NCC2	-20.9%	12.6µM*	5.8µM*	17.8µM*	5.8µM*	-12.6
Nc1nc(OCc2ccccc2)c2[nH]cnc2n1	2.5%	-1.1%	?	-19.6%	?	-73.2*
O=S(=O)(Nc1ccc(-c2ccc(N3CCCC3)nn2)cc1)c1ccc(OC(F)(F)F)cc1	.	.	?	19.6%	.	28.3
CC1CCN(CCOCCOc2ccc(Cl)cc2Br)CC1	?	22.4µM*	?	.	?	9.5
CN(C)c1nc2cc3c(cc2cc1CN(CC1CCCO1)C(=O)/C=C/c1cccs1)OCO3 (centres undefined)	.	.	.	-17.8%	.	.
O=C(OC(C(=O)Nc1ccc([N+](=O)[O-])cc1Br)c1ccccc1)c1ccccc1 (centres undefined)	-5.4%	?	-2.4%	18.5%	3.55µM*	-33.0
O=C(OCc1cccc(C(F)(F)F)c1)c1cc([N+](=O)[O-])ccc1N1CCOCC1	.	?	0.0%	-11.0%	-21.9%	-30.6
O=C1CN(S(=O)(=O)c2ccc(Cl)cc2C(F)(F)F)CCN1	-0.6%	12.9%	3.0%	3.6%	20.9%[46.1 µM]	-60.3*
CCNC(=S)NNC(=O)c1cc(-c2ccc(OC)cc2)nc2ccccc12	22.7%	14.5%	3.26µM*	11.2µM*	0.651µM*	133.9
N#C/C(=C\c1c[nH]c2ccccc12)C(=O)c1ccc(O)c(O)c1	-10.5%	.	?	.	?	.
Cc1ccc2c(c1)-c1nc(-c3ccc4c(c3)NC(=O)CO4)cc(-c3ccc(Cl)cc3)c1CO2	.	.	3.8%[46.1 µM]	-8.2%	-10.2%[46.1 µM]	6.5
CCCn1c(C)cc(C(=O)COc2ccc(C)nc2[N+](=O)[O-])c1C	-1.5%	-27.5%	14.8%	0.0%	?	-89.0*
Cc1c(CCC(=O)O)c(=O)oc2c(C)c3occ(-c4ccc(Br)cc4)c3cc12	-1.2%	8.4%	-29.6%	-23.0%	-0.1%	-16.0
COc1c(S(=O)(=O)N2CCCCC2)ccc2c(S(=O)(=O)N3CCCCC3)cccc12	.	?	-29.6%	16.8%	-16.0%	-85.5*
CC[C@H]1C2=C3C(CC[C@H]4C(OCc5ccc(F)cc5C(F)(F)F)OC[C@](C)([C@@H]34)N(C(=O)OC(C)(C)C)C2)C2COC(=O)OCC21 (some centres undefined)	-7.0%	.	.	.	.	.
Cc1cccc(N2CCN(C(=O)C3CCCN(S(=O)(=O)c4ccc5c(c4)oc(=O)n5C)C3)CC2)c1C (centres undefined)	.	.	?	11.2µM*	?	?
CC(=O)c1ccc(Nc2cc(C)nc3c(C)cc(C)cc23)cc1	1.6%	?	?	-8.5%	4.11µM*	?
CCOc1cc(NC(=S)NCCCN2CCOCC2)c(OCC)cc1NC(=O)CC(C)C	-5.6%	21.1%	18.4%	3.0%	-25.8%	-93.0*
COc1ccccc1C(=O)Nc1ccccc1SCc1cc(=O)c2ccccc2[nH]1	.	.	1.7%[46.1 µM]	28.9%	.	-11.6
Cc1cc(Nc2cccc(Cl)c2)nc2ccc(NC(=O)c3cccnc3)cc12	.	.	-21.6%[46.1 µM]	?	.	-98.1*
Cc1csc(CNc2ncnc3ccc(-c4ccoc4)cc23)c1	.	.	.	-28.9%	.	-85.9*
COc1ccc(Cl)cc1NC(=O)c1c(NCc2cccnc2)sc2c1CCC(C)C2 (centres undefined)	.	.	2.3%[46.1 µM]	-29.4%	.	-28.9
COCCCn1c(SCC(=O)Nc2ccc(OC)cc2)nc2c(sc3ccccc32)c1=O	.	.	-26.8%[46.1 µM]	8.5%	.	?
